PubChem BioAssay AID602340 (Broad Institute, 2012)
Out of some 330,000 compounds screened, about 2,600 (0.79%) were called active. What follows is part of a selection rich in actives, with near analogues and random picks from the rest. A number with no mark means an inactive call.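 The calls were made as follows: active = mean ATP rescue above about 67%, or every replicate alone reaching that limit (limit read from the data, passing the limit was not always enough); inconclusive = no clear call, values can overlap the other calls; inactive = mean under the limit and some replicate under it.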

Assay: suppressors of statin myotoxicity in C2C12 myotubes, primary screen, cell-based, single point, plate reader (AID 602340);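 also: myotubes were challenged with 10 µM simvastatin during compound exposure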
Settings: C2C12 myotubes + simvastatin, ATP luminescence, 48 h; at 7.49 µM; hits give high values; scaled: DMSO 0, geranylgeraniol control 100

SMILES | rescue of ATP level
O=C(O)C1CC=CCC1C(=O)NCCc1ccccc1 (stereo not drawn) | 104% (active)
CCC(=O)Nc1ccc2c(c1)OC[C@H](C)N(CC1CCCCC1)C[C@@H](C)[C@H](OC)CN(C)C2=O | 13.2%
CCNC(=O)C[C@@H]1C=C[C@@H](NC(=O)C2CCOCC2)[C@@H](CO)O1 | -1.82%
CC(=NNC(=O)c1ccc2nc[nH]c2c1)c1ccc(Br)cc1 | -6.54%
C[C@@H]1CN([C@H](C)CO)C(=O)c2cc(C#CC3CC3)cnc2O[C@@H]1CN(C)Cc1cccc(C(=O)O)c1 | -0.6%
CCOCCn1c(C(C)C)nc2ccccc21 | -2.16%
C[C@@H]1CN([C@@H](C)CO)C(=O)c2cccc(NS(=O)(=O)c3cn(C)cn3)c2O[C@@H]1CN(C)Cc1ccc(Cl)c(Cl)c1 | -13.1%
O=C(NCCc1ccccc1)C1CC1 | 7.36%
CNC[C@H]1Oc2cc(-c3cccnc3)ccc2S(=O)(=O)N([C@@H](C)CO)C[C@H]1C | -14.4%
CCOc1ccc(C(=O)Nc2ccc(S(=O)(=O)Nc3cc(C)on3)cc2)cc1 | 10.8%
C[C@H]1CN([C@@H](C)CO)C(=O)c2cc(NC(=O)C3CCCCC3)ccc2O[C@H]1CN(C)C(=O)Nc1ccccc1 | 6.29%
COC(=O)c1ccc(CN2C(=O)NC(c3ccccc3)(c3ccccc3)C2=O)o1 | 1.69%
COc1cccc(C(=O)Nc2ccc3c(c2)C(=O)N(C)[C@@H]2CC[C@H](CC(=O)NCC4CC4)O[C@@H]2CO3)c1 | 4.48%
CCCNC(=O)C[C@H]1CC[C@@H]2[C@H](COC[C@H](O)CN2CC2CCCCC2)O1 | -0.493%
O=C(NCc1ccco1)c1cc2sccc2n1Cc1ccc(F)cc1 | 160% (active)
C[C@H](NC(=O)C[C@@H]1CC[C@@H]2[C@H](COC[C@@H](O)CN2Cc2cc(F)ccc2F)O1)c1ccccc1 | 6.87%
COc1ccc(NC(=O)N(C)C[C@@H]2Oc3c(NC(=O)Nc4cccc5ccccc45)cccc3C(=O)N([C@@H](C)CO)C[C@H]2C)cc1 | 15.2%
COCC(=O)Nc1ccc2c(c1)C(=O)N(C)[C@H]1CC[C@@H](CC(=O)Nc3cn(C)nc3C)O[C@@H]1CO2 | -1.7%
CCc1ccc(N2CC(C(=O)NC3=NCCS3)CC2=O)cc1 (stereo not drawn) | 109% (active)
CC(C)NC(=O)N(C)C[C@@H]1Oc2ccc(N(C)C)cc2C(=O)N([C@@H](C)CO)C[C@H]1C | -49%
O=C(C[C@@H]1C[C@H]2c3cc(NC(=O)Nc4ccccc4F)ccc3O[C@H]2[C@@H](CO)O1)NCc1ccncc1 | 2.48%
C[C@H]1CN([C@@H](C)CO)C(=O)Cc2cc(NC(=O)CCCCCC(=O)Nc3ccccc3N)ccc2O[C@@H]1CN(C)Cc1ccncc1 | 20.5%
C[C@H](CO)N1C[C@H](C)[C@@H](CN(C)C(=O)Nc2ccccc2)Oc2ccc(N(C)C)cc2C1=O | 4.49%
Cc1ccc(-c2csc(-c3c[nH]c4ccccc34)n2)cc1 | 102% (active)
OCCNc1nc(Nc2ccc(Cl)c(Cl)c2)nc2ccccc12 | -27.5%
CC=Cc1ccc2n(c1=O)C[C@@H]1[C@@H](CO)[C@H](C(=O)NCC(F)(F)F)N(CCc3ccccc3)[C@H]21 (mixture of isomers) | -10.8%

SMILES | rescue of ATP level
C[C@@H]1CCCCO[C@@H](CN(C)Cc2ccc3c(c2)OCO3)[C@H](C)CN([C@@H](C)CO)C(=O)c2cc(NS(C)(=O)=O)ccc2O1 | -0.957%
CCCNC(=O)N1C[C@H](C)[C@@H](OC)CN(C)C(=O)c2ccc(NS(C)(=O)=O)cc2OC[C@@H]1C | -0.593%
CO[C@H]1CN(C)C(=O)c2ccc(NC(=O)C3CCC3)cc2OC[C@@H](C)N(Cc2ccccn2)C[C@H]1C | 9.17%
CCS(=O)(=O)Nc1ccc2c(c1)C(=O)N(C)[C@@H]1CC[C@H](CC(=O)N[C@H]3CCN(Cc4ccccc4)C3)O[C@@H]1CO2 | 10.9%
COCCn1c(CN2CCC(Cc3ccccc3)CC2)nc2c1c(=O)n(C)c(=O)n2C | 70.9% (active)
CO[C@@H]1CN(C)C(=O)c2cc(NC(=O)Nc3cc(F)ccc3F)ccc2OC[C@@H](C)N(C)C[C@H]1C | -33.7%
O=C(OCCOc1ccccc1F)c1cc(S(=O)(=O)N2CCOCC2)ccc1F | 12.7%
O=C(NN=Cc1ccccc1O)C(=O)NN=Cc1ccccc1O | 1.41%
CS(=O)(=O)Nc1ccc2c(c1)[C@H]1C[C@H](CC(=O)NCc3ccc(Cl)cc3)O[C@@H](CO)[C@H]1O2 | -4.85%
COc1ccc(-c2cc(C(=O)n3cnc4ccccc43)c3ccccc3n2)cc1 | 87.1% (active)
COc1ccc(C2=NN(C(=O)CSc3nnnn3C)C(c3ccco3)C2)cc1 (stereo not drawn) | -6.88%
COc1ccc(C(O)c2nc(-c3ccc4c(c3)OCO4)cs2)cc1 (stereo not drawn) | 87.4% (active)
CCC1(CC)NC(=O)N(CC(=O)OCC(=O)NC(=O)c2ccccc2)C1=O | -1.1%
O=C(C[C@H]1C=C[C@H](NC(=O)NC2CCCCC2)[C@H](CO)O1)NCc1ccccc1 | 2.53%
COc1ccc(NC(=O)c2cc(-c3cc(OC)c(OC)c(OC)c3)nc3ccccc23)c(OC)c1 | -9.57%
C/C(=N\NC(=O)c1nc(C)cc(C)n1)c1ccccc1 | 121% (active)
CCOc1ccc(C(CC(=O)O)n2cnnn2)cc1OC (stereo not drawn) | 5.44%
OCc1ccc(OCCCOc2cccc3cccnc23)cc1 | 7.29%
Cc1ccc(S(=O)(=O)NCC(=O)N(CC(=O)NC2CCCCC2)Cc2ccco2)cc1 | 13.6%
CO[C@@H]1CN(C)C(=O)c2ccc(NC(=O)c3ccc(F)cc3)cc2OC[C@H](C)NC[C@@H]1C | -3.77%
CCOCCCN1C(=O)C2C(C(=O)Nc3ccc(OCC)cc3)C3C=CC2(O3)C1C(=O)NC1CCCCC1 (stereo not drawn) | 9.74%
CO[C@@H]1CN(C)C(=O)c2cc(NC(C)=O)ccc2OC[C@H](C)N(Cc2ccccc2F)C[C@@H]1C | -2.5%
C[C@@H]1CCCCO[C@H](CN(C)C(=O)Nc2cccc3ccccc23)[C@@H](C)CN([C@H](C)CO)C(=O)c2cc(NC(=O)Nc3ccc4c(c3)OCO4)ccc2O1 | -47.9%
O=S(=O)(Cc1ccccc1)NCC[C@@H]1CC[C@@H](NS(=O)(=O)c2ccccc2)[C@@H](CO)O1 | 1.31%
CCOc1ccccc1C(=O)NC1CC2CCCC(C1)N2Cc1ccccc1 (stereo not drawn) | 97.4% (active)
Cc1cccc(C)c1N1CCN(S(=O)(=O)N2CCCCC2)CC1 | -15%

SMILES | rescue of ATP level
Cc1ccc2nc(N3CCN(C(=O)c4ccco4)CC3)sc2c1 | 0.517%
COc1cc(C2C(C(=O)c3sc(C)nc3C)=C(O)C(=O)N2CCN(C)C)cc(OC)c1OC (stereo not drawn) | 116% (active)
O=C(NCc1nnnn1-c1ccc(Cl)cc1)c1ccc([N+](=O)[O-])o1 | 89% (active)
Cc1c(C(C)(C)O)[nH]c2ccc(C#N)cc12 | 81.3% (active)
O=C(Nc1ccccc1[N+](=O)[O-])C1C(c2ccccc2)=C1c1ccccc1 | 2.4%
COCCn1c(CN(Cc2ccccc2)Cc2ccccc2)nc2c1c(=O)n(C)c(=O)n2C | 30.5%
O=C(c1ccc2c(c1)C(=O)N(c1ccc(Cl)cc1)C2=O)N1CCN(c2ccccn2)CC1 | 135% (active)
C[C@@H]1CCCCO[C@H](CN(C)C(=O)Nc2cccc3ccccc23)[C@@H](C)CN([C@H](C)CO)C(=O)c2cc(NS(=O)(=O)c3cccs3)ccc2O1 | -12.1%
COc1cccc(C(O)c2nc(-c3ccc(C)c(C)c3)cs2)c1 (stereo not drawn) | 8.62%
O=C(C[C@@H]1C=C[C@H](NC(=O)Nc2ccc(C(F)(F)F)cc2)[C@H](CO)O1)NCc1cccc(F)c1 | 18.6%
Cc1noc(C)c1NC(=O)Nc1ccc2c(c1)CC(=O)N([C@@H](C)CO)C[C@H](C)[C@H](CN(C)S(=O)(=O)c1c(C)noc1C)O2 | -4.37%
CC(=O)c1c(C)n(-c2ccc(C)cc2)c2ccc(O)cc12 | -0.235%
CCn1c(SCCC(C)C)nnc1-c1c[nH]c2ccccc12 | -7.75%
C[C@@H]1CN([C@@H](C)CO)C(=O)c2cccc(NC(=O)Nc3ccc(F)cc3)c2O[C@H]1CN(C)C(=O)Nc1ccc(F)cc1 | 18.2%
COc1cccc(S(=O)(=O)Nc2ccc3c(c2)C(=O)N(C)C[C@@H](OC)[C@H](C)CN(C(=O)Cc2cccnc2)[C@H](C)CO3)c1 | 7.32%
COc1ccc(C2CC(=O)Nc3sc(=N)c4c(N)c(C#N)c(N)nc4c32)cc1OC (stereo not drawn) | -2.72%
C[C@@H]1CN([C@@H](C)CO)C(=O)c2cc(C#CC3CC3)cnc2O[C@@H]1CN(C)C(=O)Cc1ccccn1 | 13.5%
COc1ccc(S(=O)(=O)Nc2ccc3c(c2)C(=O)N([C@@H](C)CO)C[C@H](C)[C@H](CN(C)Cc2ccc4c(c2)OCO4)OCCCC[C@H](C)O3)cc1 | -65.3%
C[C@H]1CN([C@@H](C)CO)C(=O)c2c(c3ccccc3n2C)-c2ccccc2CO[C@H]1CN(C)C(=O)Nc1ccc(F)cc1 | 19.1%
COc1ccccc1-c1ccc2c(c1)O[C@@H](CN(C)CC1CCOCC1)[C@H](C)CN([C@@H](C)CO)S2(=O)=O | -91.2%
CCCCCC(=O)Nc1ccc(S(=O)(=O)Nc2ccc(Cl)nn2)cc1 | -2.2%
C[C@H](CO)N1C[C@H](C)[C@@H](CN(C)Cc2ccc(Cl)c(Cl)c2)Oc2ccc(NC(=O)Cn3cnnn3)cc2CC1=O | 88.7% (active)
C[C@@H]1CCCCO[C@@H](CN(C)Cc2ccc(Cl)c(Cl)c2)[C@H](C)CN([C@@H](C)CO)C(=O)c2cc(NS(C)(=O)=O)ccc2O1 | 98% (active)
CCOC(=O)c1c(NC(=O)CSc2nnc(CN3CCOCC3)n2C)sc2c1CCCC2 | -1.41%
COc1ccc2[nH]c(=O)c(CN(Cc3cccnc3)S(=O)(=O)c3ccccc3F)cc2c1 | -38.6%
C[C@H]1CN([C@@H](C)CO)C(=O)c2cc(C#CC3CCCC3)cnc2O[C@H]1CN(C)C(=O)c1ccncc1 | -53.3%
